Source: PubChem BioAssay (National Center for Advancing Translational Sciences (NCATS))
An excerpt weighted towards active compounds, which were near 0.41% of everything screened.
Menin-MLL TR inh: displaces Texas Red mutant MLL peptide from human menin | Potency, µM (highest dose often 61.6 µM), hits mostly inhibitors | 0.23% of 270,000 active | Menin + Texas Red MLL mutant peptide, fluorescence polarization; active = well fitted inhibition curve with a large enough effect in the polarisation, with a control signal flat, not every such curve was filed as active; inconclusive = small, poorly fitted or top-dose-only effect, or effect the other way, or a change in a side signal; inactive = no such curve, though single readings can be large or run the other way; the % refers to the polarisation
PKM2 activator: activators of human pyruvate kinase M2 | Potency, µM (top dose mostly 57.5 µM), hits mostly activators | 0.34% of 260,000 active | purified PKM2, Kinase-Glo ATP luminescence, activation; response scale: 0% is enzyme alone, no compound; active = well fitted activation curve with a large enough effect; inconclusive = small, poorly fitted or top-dose-only effect; inactive = no such curve, though single readings can be large or run the other way; also: nearly all actives have a fitted effect of over 55% in size
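Kinase-Glo luminescence reports ATP generated from ADP (0.1 mM) and PEP (0.5 mM) by purified hPK-M2 after 1 h at room temperature, pH 7.2 imidazole buffer; intermediate enzyme activity allows detecting inhibitors and activators.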
Menin-MLL FL inh: menin-MLL binding inhibition, fluorescein peptide | AID 1766 | Fluorescence polarization, fluorescein-MLL peptide displacement from menin | FP activity change, % at 61.4 µM | 290,000 tested, under 10 active; active = well fitted curve in the direction sought with a large enough effect in the polarisation, not every such curve was filed as active; inconclusive = small, poorly fitted or top-dose-only effect, or effect the other way, or a change in a side signal; inactive = no such curve, though single readings can be large or run the other way; the % refers to the polarisation
MLL CXXC-DNA inh: blocks binding of human MLL CXXC domain to DNA; Q03164; MLL-CXXC / FITC-HOXA9 DNA fluorescence polarization; Potency, µM (doses to about 115 µM), most hits filed as inhibitors; 0.037% of 290,000 active; AID 2662; active = well fitted inhibition curve with a large enough effect in the polarisation, with a control signal flat, not every such curve was filed as active; inconclusive = small, poorly fitted or top-dose-only effect, or effect the other way, or a change in a side signal; inactive = no such curve, though single readings can be large or run the other way; the % refers to the polarisation
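Steps: dispense CXXC domain solution (7 uM) → pin compounds or unlabeled HOX-A9 DNA control → 5 min ambient → add FLSN-HOX-A9 solution (50 nM) → spin → 30 min ambient → fluorescence polarization. Tris pH 7.5/NaCl/DTT/BSA buffer.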
Numbers stand for hits; n = inactive; u = inconclusive; x = not tested or not shown; [ ] = remark or other dose.

SMILES	Menin-MLL TR inh	PKM2 activator	Menin-MLL FL inh	MLL CXXC-DNA inh
Cc1ccc(NS(=O)(=O)c2ccc3c(c2)c(=O)n(C)c(=O)n3C)cc1F	n	4.5µM	n	n
O=S(=O)(Nc1ccc(Cl)cc1)c1ccc2c(c1)CCO2	x	18µM	n	n
Cc1ccc2[nH]c(=O)c3cc(C(=O)N4CCN(C(=O)c5ccco5)CC4)sc3c2c1	n	15.8µM	n	n
O=c1cc(O)c2ccc(O)cc2o1	n	n	n	u
CCN(CC)CCOc1ccc(-c2nc3cc(Cl)ccc3s2)cc1	n	x	n	n
Cc1ccccc1C1CC(=O)Oc2cc(C)c(Br)c(C)c21 (stereo unspecified)	n	x	n	x
CCOC(=O)c1c(-c2ccccc2)csc1NC(=O)CSc1ccccc1	n	n	n	n
COc1ccc(C2=Nn3c(nnc3-c3ccc(OC)c(OC)c3)SC2)cc1	n	x	n	x
Cc1cc2[nH]c(=O)c(=O)[nH]c2cc1S(=O)(=O)Nc1cccc(Cl)c1C	n	16µM	n	x
COc1ccc(-c2c(C3C4C=CCCC4(C)C(=O)N3Cc3ccccc3)ccc3ccccc23)cc1 (stereo unspecified)	n	x	n	x
COc1cccc(OCc2cc(C3Nc4ccccc4C(=O)N3Cc3ccco3)ccc2OC)c1 (stereo unspecified)	n	7.94µM	n	n
CSc1nc(NCCOCCO)c2sc3nc(-c4ccco4)c4c(c3c2n1)CCC4	u	22.4µM	n	n
O=C(c1ccc(NS(=O)(=O)c2cccs2)cc1)N1CCN(c2ccccc2Cl)CC1	n	6.31µM	n	n
COc1ccc(-c2ccc(C(C)=O)cc2)cc1C1C2C=CCCC2(C)C(=O)N1Cc1ccccc1 (stereo unspecified)	n	x	n	x
Cc1csc(NC(=O)CSc2nnc(NC(=O)COc3ccccc3)s2)n1	39.8µM	n	n	n
COc1cccc(CN2CCN(c3ccc(F)cc3)C2=O)c1	n	28.2µM	n	n
CCc1cccc2c1NC1(CCCC1)CC2C (stereo unspecified)	u	n	n	n
O=C(c1ccncc1)N1CCC[C@@]2(CCN(Cc3ccccc3)C2)C1	n	x	n	x
CCCCCCCCCCCCCCCCSCC(COC)COP(=O)([O-])OCC[N+](C)(C)C (stereo unspecified)	n	x	n	x
CN1C(=O)/C(=C/c2cn(CC(=O)NCc3ccco3)c3ccccc23)NC1=S	u	7.94µM	u	n
O=C(c1ccc2c(c1)OCCO2)C1CCN(S(=O)(=O)c2ccccc2F)CC1	x	n	n	n
CCCCC/C=C\C/C=C\C/C=C\C/C=C\CCCC(=O)C(F)(F)F	n	x	n	x
[N-]=[N+]=CC(=O)C(Cc1ccccc1)N1C(=O)c2ccccc2C1=O (stereo unspecified)	n	11.2µM	n	n
C=CC1=C2C=C(C3CC3)N(CCCCO)C=C2C(=O)C(C)(OC(=O)c2ccco2)C1=O (stereo unspecified)	n[11.7 µM]	n[11.5 µM]	n[11.7 µM]	x
COC(=O)c1ccccc1NC1=C/C(=N\S(=O)(=O)c2cccs2)c2ccccc2C1=O	u	n	n	n
SMILES	Menin-MLL TR inh	PKM2 activator	Menin-MLL FL inh	MLL CXXC-DNA inh
CN(CCO)S(=O)(=O)c1ccc2c(c1)C(=NO)c1cc(S(=O)(=O)N(C)CCO)ccc1-2	u	n	n	n
Cc1cc([N+](=O)[O-])nn1Cc1ccccc1F	x	n	n	n
Cc1ccc(-c2cc(-c3ccc4c(c3)OCO4)c(C#N)c(N)n2)o1	n	10µM	u	n
COCC(=O)N1CCC[C@@]2(CCN(Cc3cc(C(F)(F)F)cc(C(F)(F)F)c3)C2)C1	n	x	n	x
O=C1CCCC/C1=C\Nc1ccc(O)cc1	31.6µM	n	n	n
Cc1ccc(-n2ncc3c(N4CCCC4)ncnc32)c(C)c1	n	25.1µM	n	n
CC(C)c1onc(-c2c(Cl)cccc2Cl)c1COc1ccc(/C=C/c2cccc(C(=O)O)c2)c(Cl)c1	u	x	n	x
Cc1ccc(S(=O)(=O)Nc2ccc(-c3nnc(SCC#N)n3C)cc2)cc1	n	20µM	n	n
C=CCC(O)CC1C2C(CC(O)CC=C)C3C1C3C2OC(C)(C)C (stereo unspecified)	n[11.7 µM]	x	n[11.7 µM]	x
CC(=O)Nc1ccc(C(=O)CS(=O)(=O)c2ccc(C)cc2)cc1	n	u	n	n
Nc1nc(Cl)nc2c1ncn2[C@@H]1O[C@H](CO)[C@H](O)[C@H]1O	n	x	n	n
O=C1/C(=C/c2cccnc2)CC/C1=C\c1cccnc1	n	n	n	n
CC(=O)N1CCc2cc(S(=O)(=O)Nc3cccc(C(F)(F)F)c3)ccc21	n	25.1µM	n	n
COc1cc(NS(=O)(=O)c2cc3[nH]c(=O)c(=O)[nH]c3cc2C)cc(OC)c1OC	n	7.1µM	n	x
Cc1oc(C)c(C(=O)Nc2ccccc2)c1C	n	x	u	x
O=C(CSc1nnc(-c2ccncc2)s1)Nc1ccccc1	n	3.98µM	n	n
O=C(CSc1nnc(-c2cccnc2)s1)Nc1cccc(C(=O)O)c1	n	n	n	n
COc1ccc(C(=O)/C=C/C(=O)N(CC(=O)NC2CCCCC2)CC2CCCO2)c(O)c1 (stereo unspecified)	u	7.94µM	n	n
O=C(CSc1nnc(-c2cccnc2)s1)Nc1ccccc1	u	14.1µM	n	n
COC(=O)c1cc2n(n1)CCN(Cc1cccc(OC)c1)C2=O	n	20µM	n	n
CCOC(=O)C1CCN(c2nc(N)c3c(N)nc(SCC(=O)O)cc3c2C#N)CC1	x	10µM	u	n
CCOC(=O)c1c[nH]c2cc(OCC(C)C)c(OCC(C)C)cc2c1=O	n	x	n	n
CNc1nc(-c2ccccc2C)nc2ccccc12	n	x	n	x
COC(=O)C1=C[C@@H](C(=O)OC)C2C3=C(C(=O)[C@]2(CC(C)C)NC(=O)c2ccccc2)[C@H](C)n2c(=O)n(C)c(=O)n2[C@@H]3C1 (stereo partly specified)	n	x	n	x
N=c1c2c(-c3ccccc3)c(-c3ccccc3)n(Cc3ccccc3)c2ncn1CCCn1ccnc1	22.4µM	n	n	n
SMILES	Menin-MLL TR inh	PKM2 activator	Menin-MLL FL inh	MLL CXXC-DNA inh
CCCCn1c(=O)[nH]c(=O)c2c1nc(-c1ccc(-c3ccccc3Br)o1)n2CCOC	n	u	n	n
Cc1cccc2c1NC(C)CC2C (stereo unspecified)	25.1µM	n	n	n
COCCn1c(=O)c(-c2cccs2)nc2cnc(Oc3cccc(Cl)c3)nc21	u	x	n	x
CCCCCOC(=O)Nc1ccc(S(=O)(=O)Nn2cnnc2)cc1	n	4.47µM	n	n
O=S(=O)(c1ccccc1)N1CCC2(CCN(c3ccncc3)CC2)CC1	n	x	n	x
NS(=O)(=O)c1ccc2c(c1)C(=NO)c1cc(S(N)(=O)=O)ccc1-2	n	3.98µM	n	n
O=C(O)C1CCN(S(=O)(=O)c2ccc3c(c2)OCCCO3)CC1	n	n	n	n
O=C(O)c1cc(=O)c2c3nc4ccccc4oc-3cc(=O)c2[nH]1	39.8µM	x	n	n
Cn1c(=O)oc2cc(S(=O)(=O)Nc3ccc(O)cc3)ccc21	n	8.91µM	n	n
COCCn1c(N)c(C(=O)NS(=O)(=O)c2ccc(C)cc2)c(=O)[nH]c1=O	u	25µM	n	n
c1ccc(-c2nc(-c3cccc4ccccc34)c(Nc3ccc4ccccc4c3)o2)cc1	n	x	n	x
CC(C)(C)OC(=O)N1CCCC1C(=O)NC1COC2CC(n3ccc(=O)[nH]c3=O)OC12 (stereo unspecified)	n	x	n	x
Cc1ccc(/C=C2/CNC/C(=C\c3ccc(C)cc3)C2=O)cc1	u	x	n	x
